# The source made the active and inactive calls. Unless noted, the rule behind the calls is not given here.
# What was measured:
# [1] = resazurin metabolic signal in HepG2 cells – cell-based, resazurin fluorescence, 24 h, PK04 Diversity Set, profiling panel (AID 1172); conditions: HepG2 viability, higher = more signal; note: test concentration not given here
# [2] = budding yeast growth changes without added modifier – OD600, strain BY4716, 24 h, basal condition, primary screen (AID 1173); conditions: S. cerevisiae BY4716 growth, OD600, 24 h; higher = more signal, called active from +8 up or from −8 down
# [3] = viability profiling in MM1S myeloma cells – cell-based, resazurin fluorescence, basal, 24 h, PK04 Diversity Set, profiling panel (AID 1174); conditions: higher = more signal, called active from +8 up or from −8 down;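 note: MM1S multiple myeloma cell line; test concentration not given here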
# [4] = biological target: Dihydroorotate dehydrogenase (quinone), mitochondrial (Plasmodium falciparum (isolate 3D7)) (UniProt Q08210); assay: inhibition of P. falciparum DHODH – biochemical, C-terminal His tag, absorbance 600 nm, primary screen (AID 1175); conditions: PfDHODH enzyme, DCIP absorbance 600 nm; higher = more signal, called active from +8 up or from −8 down;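 note: recombinant parasite enzyme with a five histidine tag at its C terminus; test concentration not given here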
# [5] = inhibition of PAO1 biofilm formation – strain PAO1, LB-PBS medium, absorbance 600 nm, primary screen (AID 1176); note: test concentration not given here; conditions: P. aeruginosa PAO1 growth/biofilm, A600, 12 h; higher = more signal
# [6] = growth modulation of vineyard yeast isolate – strain RM11-1a, OD600, basal, 24 h, primary screen (AID 1177);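 note: cultures grown under basal conditions with no added stressor; test concentration not given here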; conditions: S. cerevisiae RM11-1a growth, OD600, 24 h; higher = more signal, called active from +8 up or from −8 down
# [7] = growth of efflux-deficient E. coli DRC39 – strain DRC39, OD650, 24 h, E. coli filamentation inducers, primary screen (AID 1178);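 note: growth measured as culture turbidity by optical density at 650 nm; test concentration not given here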; conditions: E. coli DRC39 acrAB, higher = more signal, called active from +8 up or from −8 down
# [8] = growth of efflux-deficient E. coli DRC39 – strain DRC39, OD650, 48 h, E. coli filamentation inducers, primary screen (AID 1179);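 note: screen aims at cell division blockers that make cells filament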; conditions: E. coli DRC39 delta-acrAB growth, higher = more signal, called active from +8 up or from −8 down
# [9] = viability profiling in RPMI8226 myeloma cells – cell-based, resazurin fluorescence, basal, 24 h, PK04 Diversity Set, profiling panel (AID 1180); conditions: higher = more signal;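 note: RPMI8826 multiple myeloma cell line at 5000 cells per well; test concentration not given here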
# [10] = biological target: E3 ubiquitin-protein ligase XIAP (Homo sapiens) (UniProt P98170); assay: small molecules binding XIAP protein – biophysical, small-molecule microarray, fluorescence 635 nm, primary screen (AID 1181); conditions: higher = more signal;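 note: score merges 667 nm emission and signal to noise over triplicate slides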
# E3 ubiquitin-protein ligase XIAP (Homo sapiens), sequence (P98170 whole entry, looked up): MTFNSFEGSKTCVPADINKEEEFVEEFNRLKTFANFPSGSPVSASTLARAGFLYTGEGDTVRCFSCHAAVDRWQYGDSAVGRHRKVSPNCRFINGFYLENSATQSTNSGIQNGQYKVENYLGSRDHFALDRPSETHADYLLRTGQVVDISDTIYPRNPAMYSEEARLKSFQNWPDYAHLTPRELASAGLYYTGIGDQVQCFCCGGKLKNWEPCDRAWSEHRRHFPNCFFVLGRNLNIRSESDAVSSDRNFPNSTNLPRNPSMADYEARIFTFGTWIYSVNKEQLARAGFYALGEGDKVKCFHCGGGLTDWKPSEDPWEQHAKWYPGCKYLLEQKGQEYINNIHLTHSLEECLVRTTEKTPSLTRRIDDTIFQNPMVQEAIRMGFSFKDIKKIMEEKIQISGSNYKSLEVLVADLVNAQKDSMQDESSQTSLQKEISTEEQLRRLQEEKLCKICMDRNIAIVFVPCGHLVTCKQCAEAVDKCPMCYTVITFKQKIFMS
# Dihydroorotate dehydrogenase (quinone), mitochondrial (Plasmodium falciparum (isolate 3D7)), sequence (Q08210 whole entry, looked up): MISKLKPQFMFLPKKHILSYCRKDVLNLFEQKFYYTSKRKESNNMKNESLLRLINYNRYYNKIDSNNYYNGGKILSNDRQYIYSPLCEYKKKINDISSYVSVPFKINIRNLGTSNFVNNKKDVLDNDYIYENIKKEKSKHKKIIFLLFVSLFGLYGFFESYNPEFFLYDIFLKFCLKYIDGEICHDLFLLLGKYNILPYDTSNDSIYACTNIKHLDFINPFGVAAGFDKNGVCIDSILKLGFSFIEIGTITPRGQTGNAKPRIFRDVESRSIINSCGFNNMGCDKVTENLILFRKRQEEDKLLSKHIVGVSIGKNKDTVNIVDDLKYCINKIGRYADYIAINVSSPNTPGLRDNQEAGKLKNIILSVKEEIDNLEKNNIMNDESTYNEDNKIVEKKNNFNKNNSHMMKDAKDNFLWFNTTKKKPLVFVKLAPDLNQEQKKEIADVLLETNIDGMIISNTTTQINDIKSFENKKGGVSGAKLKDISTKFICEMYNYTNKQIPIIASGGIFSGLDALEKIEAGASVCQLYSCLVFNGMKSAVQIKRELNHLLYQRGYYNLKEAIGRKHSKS
SMILES,z-score [1],z-score [2],z-score [3],composite z-score [4],z-score [5],z-score [6],z-score [7],z-score [8],z-score [9],composite z-score [10]
O=C1O[C@@H](c2ccccc2)[C@@H](c2ccccc2)N2[C@@H](c3ccc(OCCO)cc3)[C@]3(C(=O)Nc4ccccc43)[C@@H](C(=O)N3CCN(c4ncccn4)CC3)[C@H]12,-0.18,0.944 (inactive),-0.271 (inactive),-2.37 (inactive),1.47 (inactive),2.78 (inactive),0.142 (inactive),1.07 (inactive),0.652,-0.227
C#CCCCON=C1C[C@@H](O)[C@@H](O)[C@@H]2[C@@H]3C(=O)N(Cc4ccccc4)C(=O)[C@@H]3CC[C@H]12,1.02,-1.43 (inactive),0.582 (inactive),-0.794 (inactive),0.495 (inactive),-1.59 (inactive),-0.039 (inactive),-0.923 (inactive),0.781,-0.256
Cc1ccc(S[C@]2(C(=O)O)CC(=O)N(Cc3ccccc3)[C@@H]2c2ccc(CO)cc2I)cc1,-0.201,-3.44 (inactive),-2.14 (inactive),-0.975 (inactive),0.649 (inactive),-1.44 (inactive),-0.256 (inactive),-0.246 (inactive),-1.26,-0.287
O=C1C[C@@H](O)[C@@H](O)[C@@H]2[C@@H]3C(=O)N(C4CCCCC4)C(=O)[C@@H]3CC[C@H]12,0.513,0.44 (inactive),-0.122 (inactive),0.349 (inactive),-0.319 (inactive),-0.247 (inactive),-0.0543 (inactive),-0.292 (inactive),0.288,-0.0454
O=C1[C@H]2[C@H]3[C@H](O)[C@H](O)CC(=NOCc4ccccc4)[C@@H]3CC[C@H]2C(=O)N1Cc1ccccc1,1.38,-0.148 (inactive),0.85 (inactive),-0.0807 (inactive),-0.377 (inactive),-0.118 (inactive),0.16 (inactive),0.71 (inactive),1.17,0.0512
COCCOC(=O)N1C(=O)[C@@]2(c3ccccc31)[C@H](C(N)=O)[C@H]1C(=O)O[C@H](c3ccccc3)[C@H](c3ccccc3)N1[C@@H]2c1ccccc1OCCO,-1.23,0.225 (inactive),-2.56 (inactive),0.692 (inactive),0.517 (inactive),1.63 (inactive),0.201 (inactive),-0.158 (inactive),-4.25,0.209
CC(CCC(=O)OC[C@H]1O[C@H](C#Cc2ccccc2)C=C[C@@H]1Oc1ccc(C)cc1)=NOC[C@@H](O)[C@H]1O[C@@H]2OC(C)(C)O[C@@H]2[C@H]1O,-0.279,0.197 (inactive),0.134 (inactive),-2.15 (inactive),-0.324 (inactive),0.71 (inactive),0.844 (inactive),1.1 (inactive),0.0234,-0.325
CC1CC/C=C\[C@H]2OC34C=CCN(C(C)C)C(=O)[C@H]3N(CCCO)C(=O)[C@@H]4C2C(=O)O1 (stereo not given in full),0.49,-0.404 (inactive),0.48 (inactive),0.395 (inactive),-0.91 (inactive),-0.467 (inactive),1.05 (inactive),0.634 (inactive),0.817,0.0131
C=C(/C(=C/C[C@@H](OC(=O)c1ccncc1)c1ccc(OCCO)cc1)c1cnc2ccccc2c1)C(C)C,0.384,-18.5 (active),-0.684 (inactive),-10.5 (active),-0.235 (inactive),-22.1 (active),0.872 (inactive),0.432 (inactive),0.206,-0.0373
C=CCN1C(=O)[C@]2(O[C@H](CCn3cc(CCO)nn3)[C@@H]([Si](C)(C)c3ccc(OC)cc3)[C@@H]2C)c2cc(N3CCOC3=O)ccc21,-0.0584,-0.528 (inactive),-0.368 (inactive),-0.173 (inactive),0.614 (inactive),0.817 (inactive),-0.815 (inactive),-1.18 (inactive),-0.789,-0.124
CC(C)=CCCC(C)=CCON=C1[C@H]2CCn3c(=O)n(Cc4cc5c(cc4Cl)OCO5)c(=O)n3[C@H]2[C@H](O)[C@@H]2O[C@H]12,-0.594,-0.696 (inactive),-0.738 (inactive),0.207 (inactive),-0.471 (inactive),-0.537 (inactive),-0.464 (inactive),-0.72 (inactive),-0.357,-0.224
CC(=O)OC[C@H]1O[C@H](CCON=C(C)CCN2CCc3nc(-c4ccccc4)c(-c4ccccc4)cc3C2)C=C[C@@H]1OC(C)=O,0.0962,-0.0567 (inactive),-0.91 (inactive),-0.439 (inactive),0.441 (inactive),-0.64 (inactive),0.304 (inactive),-0.545 (inactive),0.28,0.275
CCCNC(=O)[C@@H]1c2ccccc2C(=O)N(Cc2ccccc2Cl)[C@H]1c1ccc(CO)cc1,1.44,-0.768 (inactive),0.496 (inactive),-0.227 (inactive),-0.217 (inactive),0.251 (inactive),0.812 (inactive),0.829 (inactive),1.45,-0.078
